Source: PubChem BioAssay (NCATS)
Results filed as inconclusive are left out. Where a call stands in place of a potency, no number is given. Activity calls are given as the source filed them. Calls follow the shape of the dose curve; as a rule, active = well fitted inhibition curve with a large enough effect; inconclusive = small, poorly fitted or top-dose-only effect; inactive = flat fitted curve, though single readings scatter.

Molecular target: Calcium and integrin-binding protein 1 (Homo sapiens) (UniProt Q99828)
Sequence (Q99828 whole entry, looked up): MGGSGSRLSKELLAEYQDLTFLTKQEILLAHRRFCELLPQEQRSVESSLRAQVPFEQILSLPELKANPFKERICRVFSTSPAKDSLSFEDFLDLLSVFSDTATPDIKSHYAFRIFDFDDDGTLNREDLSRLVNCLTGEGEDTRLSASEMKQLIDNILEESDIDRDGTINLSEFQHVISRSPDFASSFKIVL
Experiment: Primary qHTS for Identification of Calcium Integrin Binding Protein 1 (CIB1) Competitor (AID 1508620);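 also: GST tagged CIB1 binding a fluorescein labelled alphaIIb integrin peptide tracer; top concentration of the series differs between compounds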
Conditions: CIB1-GST / FITC-alphaIIb peptide fluorescence polarization; series mostly up to 114 µM
How it was run: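 Fluorescence polarization competition: CIB1-GST (1 uM final) preincubated with compound 15 min at room temperature, then FITC-labeled alphaIIb peptide (100 nM final) added for another 15 min. Polarization read at Ex 480/Em 540.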

SMILES	Potency
NC(=O)N1CCC(CC(=O)N2CCC(C3c4ncc(Br)cc4CCc4cc(Cl)cc(Br)c43)CC2)CC1 (stereo not given)	inactive
O=C(CCl)Nc1cccc(NC2=NS(=O)(=O)c3ccccc32)c1	inactive
O=S(=O)(c1ccc(Cl)cc1)N1CCN(c2ccnc3cc(Cl)ccc23)CC1	inactive
Nc1nc2c(s1)CCN(Cc1ccc(Cl)cc1)CC2	inactive
Fc1ccc(N2CCCCC2)c(NC(=S)c2ccncc2)c1	inactive
Fc1ccc2c(CCNCc3cccc(OCC(F)(F)C(F)F)c3)c[nH]c2c1	inactive
Nc1ncnc2c1c(-c1ccc(Cl)cc1)nn2-c1cccc(-c2cnnn2Cc2cccc(-c3ccccc3)c2)c1	inactive
Fc1ccc(-c2nc(-c3c(F)cccc3F)[nH]c2-c2ccncc2)cc1	inactive
CCC[C@H](N[C@H]1CCc2cc(F)cc(F)c2C1)C(=O)Nc1cn(C(C)(C)CNCC(C)(C)C)cn1	inactive
Cc1cc(F)ccc1[C@H]1C[C@@H](N2CCN3C(=O)CC[C@H]3C2)CCN1C(=O)N(C)[C@H](C)c1cc(C(F)(F)F)cc(C(F)(F)F)c1	inactive
CCCC(Nc1nc(-c2ccc(NC(=O)NCC)c(OC)c2)ncc1C)c1cccnc1 (stereo not given)	inactive
COc1ccccc1N1CCN(CC[C@@](C)(C(=O)C2CCCCC2)c2ccccc2)CC1	inactive
Cc1cc2sc(NC(=O)Cc3ccccc3)nc2cc1Cl	inactive
Cc1nnc(-c2ccc(-c3ccc(C(=O)Nc4ccc(O)c(N5CCN(C)CC5)c4)cc3)c(C)c2)o1	inactive
CCN1C(C)(C)CC(Oc2ccc(C(=O)Nc3ccc(NC(=O)Nc4cc(C(C)(C)C)on4)cc3)nc2)CC1(C)C	inactive
